Data from PubChem BioAssay AID1159580 (chemical genetic matrix, 2015).
Where “and” joins values, the source holds several entries; their conditions need not be identical. Identical values can stand only once. Out of some 5,500 compounds screened, about 2,000 (36%) were called active. Roughly 18% stayed inconclusive and do not appear here. No stated cut-off is given here; in the data, active means normalized growth mostly below about 0.91 (no sharp cut-off); inconclusive means no clear call, values can overlap the other calls; inactive means mostly above about 0.92. This is one part of the list.

Assay: chemical genetic growth profiling, strain panel (AID 1159580);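 further: tested at 20 µM; growth read once vehicle control cultures reached saturation at 30 °C; 1 = growth at the plate median or of vehicle wells; lower values mean less growth of the strain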
Conditions: growth OD

Measured: normalized growth

OCCN1CCN(CCCN2c3ccccc3Sc3ccc(Cl)cc32)CC1
inactive: S. cerevisiae deletion strains, locus YJR075W, strain HOC1, hits give low values 1 | S. cerevisiae deletion strains, locus YKL009W, strain mrt4, hits give low values 0.982 | S. cerevisiae deletion strains, locus YKL068W, hits give low values 0.999 | S. cerevisiae deletion strains, locus YKL085W, strain MDH1 (second series), hits give low values 1 | S. cerevisiae deletion strains, locus YKL085W, strain MDH1, hits give low values 1 | S. cerevisiae deletion strains, locus YKL160W, strain elf1, hits give low values 0.996 | S. cerevisiae deletion strains, locus YKL190W, strain CNB1, hits give low values 1.01 | S. cerevisiae deletion strains, locus YKR001C, strain vps1, hits give low values 1.03 | S. cerevisiae deletion strains, locus YKR026C, strain gcn3, hits give low values 1 | S. cerevisiae deletion strains, locus YKR091W, strain srl3, hits give low values 1 | S. cerevisiae deletion strains, locus YLL001W, strain dnm1, hits give low values 1.01 | S. cerevisiae deletion strains, locus YLL026W, hits give low values 0.999 | S. cerevisiae deletion strains, locus YLL041C, strain sdh2, hits give low values 1 | S. cerevisiae deletion strains, locus YLR027C, strain aat2, hits give low values 1 | S. cerevisiae deletion strains, locus YLR039C, strain RIC1, hits give low values 1.24 | S. cerevisiae deletion strains, locus YLR058C, strain SHM2, hits give low values 1.01 | S. cerevisiae deletion strains, locus YLR102C, strain apc9, hits give low values 0.991 | S. cerevisiae deletion strains, locus YLR113W, strain HOG1, hits give low values 0.98 | S. cerevisiae deletion strains, locus YLR221C, strain rsa3, hits give low values 1 | S. cerevisiae deletion strains, locus YLR258W, strain gsy2, hits give low values 1 | S. cerevisiae deletion strains, locus YLR262C, strain YPT6 (second series), hits give low values 1.06 | S. cerevisiae deletion strains, locus YLR262C, strain YPT6, hits give low values 1.32 | S. cerevisiae deletion strains, locus YLR268W, strain sec22, hits give low values 0.935 | S. cerevisiae deletion strains, locus YLR320W, strain mms22, hits give low values 0.964 | S. cerevisiae deletion strains, locus YLR330W, strain CHS5, hits give low values 1.01 | S. cerevisiae deletion strains, locus YLR342W, strain FKS1 (second series), hits give low values 0.958 | S. cerevisiae deletion strains, locus YLR342W, strain FKS1, hits give low values 0.994 | S. cerevisiae deletion strains, locus YLR357W, strain rsc2, hits give low values 0.983 | S. cerevisiae deletion strains, locus YLR370C, strain arc18, hits give low values 1 | S. cerevisiae deletion strains, locus YLR371W, strain rom2, hits give low values 0.992 | S. cerevisiae deletion strains, locus YLR384C, strain iki3, hits give low values 1 | S. cerevisiae deletion strains, locus YLR418C, strain cdc73, hits give low values 0.894 | S. cerevisiae deletion strains, locus YML016C, strain PPZ1, hits give low values 1.02 | S. cerevisiae deletion strains, locus YML032C, strain rad52, hits give low values 0.961 | S. cerevisiae deletion strains, locus YML120C, strain ndi1, hits give low values 1 | S. cerevisiae deletion strains, locus YML124C, strain tub3, hits give low values 0.991 | S. cerevisiae deletion strains, locus YMR058W, strain fet3, hits give low values 0.995 | S. cerevisiae deletion strains, locus YMR078C, strain ctf18, hits give low values 0.986 | S. cerevisiae deletion strains, locus YMR125W, strain sto1, hits give low values 1.01 | S. cerevisiae deletion strains, locus YMR129W, hits give low values 1 | S. cerevisiae deletion strains, locus YMR205C, strain PFK2, hits give low values 0.977 | S. cerevisiae deletion strains, locus YMR223W, strain ubp8, hits give low values 0.984 | S. cerevisiae deletion strains, locus YMR231W, strain pep5, hits give low values 1 | S. cerevisiae deletion strains, locus YMR263W, strain SAP30, hits give low values 1 | S. cerevisiae deletion strains, locus YMR307W, strain GAS1, hits give low values 1.1 | S. cerevisiae deletion strains, locus YNL067W, strain RPL9B, hits give low values 0.989 | S. cerevisiae deletion strains, locus YNL071W, strain lat1, hits give low values 1.01 | S. cerevisiae deletion strains, locus YNL128W, strain TEP1, hits give low values 1 | S. cerevisiae deletion strains, locus YNL153C, strain GIM3, hits give low values 0.983 and 0.891 | S. cerevisiae deletion strains, locus YNL175C, strain NOP13, hits give low values 1.03 | S. cerevisiae deletion strains, locus YNL183C, strain NPR1, hits give low values 0.947 | S. cerevisiae deletion strains, locus YNL197C, strain WHI3, hits give low values 1.02 | S. cerevisiae deletion strains, locus YNL209W, strain ssb2, hits give low values 0.997 | S. cerevisiae deletion strains, locus YNL224C, strain SQS1, hits give low values 1.02 | S. cerevisiae deletion strains, locus YNL233W, strain BNI4, hits give low values 0.986 | S. cerevisiae deletion strains, locus YNL248C, strain rpa49, hits give low values 0.998 | S. cerevisiae deletion strains, locus YNL250W, strain rad50, hits give low values 0.985 | S. cerevisiae deletion strains, locus YNL271C, strain bni1, hits give low values 0.996 | S. cerevisiae deletion strains, locus YNL298W, strain CLA4, hits give low values 0.976 | S. cerevisiae deletion strains, locus YNL307C, strain MCK1, hits give low values 0.973 | S. cerevisiae deletion strains, locus YNL322C, strain KRE1 (second series), hits give low values 1 | S. cerevisiae deletion strains, locus YNL322C, strain KRE1, hits give low values 1.01 | S. cerevisiae deletion strains, locus YNR049C, strain mso1, hits give low values 1.01 | S. cerevisiae deletion strains, locus YNR052C, strain pop2, hits give low values 1 | S. cerevisiae deletion strains, locus YOL006C, strain TOP1, hits give low values 1.01 | S. cerevisiae deletion strains, locus YOL012C, strain htz1 0.889 | S. cerevisiae deletion strains, locus YOL147C, strain pex11, hits give low values 0.992 | S. cerevisiae deletion strains, locus YOR001W, strain rrp6, hits give low values 0.976 | S. cerevisiae deletion strains, locus YOR061W, strain CKA2, hits give low values 1.02 | S. cerevisiae deletion strains, locus YOR069W, strain VPS5, hits give low values 1.01 | S. cerevisiae deletion strains, locus YOR070C, strain gyp1, hits give low values 0.994 | S. cerevisiae deletion strains, locus YOR080W, strain dia2, hits give low values 1 | S. cerevisiae deletion strains, locus YOR083W, strain WHI5 (second series), hits give low values 0.973 | S. cerevisiae deletion strains, locus YOR083W, strain WHI5, hits give low values 0.991 | S. cerevisiae deletion strains, locus YOR106W, strain vam3, hits give low values 0.962 | S. cerevisiae deletion strains, locus YOR136W, strain idh2, hits give low values 0.998 | S. cerevisiae deletion strains, locus YOR144C, strain elg1, hits give low values 1 | S. cerevisiae deletion strains, locus YOR184W, strain ser1, hits give low values 0.985 | S. cerevisiae deletion strains, locus YOR231W, strain MKK1, hits give low values 0.997 | S. cerevisiae deletion strains, locus YOR265W, strain rbl2, hits give low values 0.998 | S. cerevisiae deletion strains, locus YOR270C, strain vph1, hits give low values 1.04 | S. cerevisiae deletion strains, locus YOR290C, strain snf2, hits give low values 0.968 | S. cerevisiae deletion strains, locus YOR316C, strain cot1, hits give low values 0.994 | S. cerevisiae deletion strains, locus YPL051W, strain arl3, hits give low values 0.975 | S. cerevisiae deletion strains, locus YPL055C, strain LGE1, hits give low values 0.99 | S. cerevisiae deletion strains, locus YPL078C, strain atp4, hits give low values 1 | S. cerevisiae deletion strains, locus YPL106C, strain sse1, hits give low values 1.03 | S. cerevisiae deletion strains, locus YPL240C, strain hsp82, hits give low values 0.995 | S. cerevisiae deletion strains, locus YPL241C, strain CIN2, hits give low values 1.02 | S. cerevisiae deletion strains, locus YPL256C, strain CLN2, hits give low values 1.01 | S. cerevisiae deletion strains, locus YPR119W, strain clb2, hits give low values 0.991 | S. cerevisiae deletion strains, locus YPR141C, strain kar3, hits give low values 0.996 | S. cerevisiae deletion strains, locus YPR163C, strain tif3, hits give low values 0.987 | S. cerevisiae deletion strains, locus YPR167C, strain met16, hits give low values 1 | S. cerevisiae deletion strains, strain wtn01, hits give low values 0.951 | S. cerevisiae strains, strain wild type, hits give low values 1.01
